Among the data in PubChem BioAssay AID2796 (The Scripps Research Institute Molecular Screening Center, 2010) are activation values, retold here.

In all, about 320,000 compounds went through this assay and about 8,000 (2.5%) were called active. The full list was thinned out, with actives kept by preference. Values without a mark were called inactive. Rule as the data show it: active = activation above about 47%; inactive = the rest.

In the assay the target is Aryl hydrocarbon receptor (Homo sapiens) (UniProt P35869). Nature of the assay: AHR activators, primary screen, cell-based, luminescence, luciferase reporter, human (AID 2796).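 Also: 0% = vehicle wells and 100% = reference agonist.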 The following applies: AHR-responsive luciferase reporter cells, at 5 µM, active compounds read high. A general note: In a reporter assay the amount or activity of a reporter protein is the signal.
Sequence of Aryl hydrocarbon receptor (Homo sapiens) (P35869 whole entry, looked up): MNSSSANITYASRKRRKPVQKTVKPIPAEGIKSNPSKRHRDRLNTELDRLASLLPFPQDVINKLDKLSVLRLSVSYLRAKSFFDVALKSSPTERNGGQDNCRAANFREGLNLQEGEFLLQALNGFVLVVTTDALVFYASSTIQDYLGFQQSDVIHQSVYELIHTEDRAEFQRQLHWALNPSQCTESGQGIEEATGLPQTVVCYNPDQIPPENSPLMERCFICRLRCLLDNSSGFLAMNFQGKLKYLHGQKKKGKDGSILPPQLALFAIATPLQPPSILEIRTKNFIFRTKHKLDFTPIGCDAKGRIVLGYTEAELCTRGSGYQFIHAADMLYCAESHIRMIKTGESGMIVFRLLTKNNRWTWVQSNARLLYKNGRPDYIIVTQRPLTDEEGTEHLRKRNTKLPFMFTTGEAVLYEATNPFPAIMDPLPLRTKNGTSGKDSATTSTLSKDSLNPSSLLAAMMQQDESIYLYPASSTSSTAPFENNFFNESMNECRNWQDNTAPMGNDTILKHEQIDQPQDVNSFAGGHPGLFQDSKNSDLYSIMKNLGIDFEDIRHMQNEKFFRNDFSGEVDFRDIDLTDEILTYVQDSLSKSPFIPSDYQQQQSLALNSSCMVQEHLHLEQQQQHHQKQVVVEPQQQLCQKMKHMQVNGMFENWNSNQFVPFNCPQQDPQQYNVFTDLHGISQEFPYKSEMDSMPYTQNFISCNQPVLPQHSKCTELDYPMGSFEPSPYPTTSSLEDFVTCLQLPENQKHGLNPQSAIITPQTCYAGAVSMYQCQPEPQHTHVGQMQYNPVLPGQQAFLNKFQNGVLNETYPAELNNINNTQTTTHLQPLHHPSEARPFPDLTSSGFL
Regarding `Cc1ccc(NC(=O)c2cc([N+](=O)[O-])ccc2Cl)c(O)c1`, the activation was 49% (active). In the case of `CCOc1cc(/C=C(\C#N)c2nc(-c3cccs3)c(NC(C)=O)s2)ccc1O`, the activation was 8.05%. The value for `O=C(COC(=O)/C=C/c1cccc(Cl)c1)NCc1cccs1` was 1.89%. `C=CCN(c1ccccc1C(=O)NCC(=O)OCC)S(=O)(=O)c1ccc(C)cc1`: the activation is -1.83%. Under `CCCCN(C)CCC(=O)Nc1ccc(Cl)cc1` stands 0.37%.

For the compound `CCS(=O)(=O)N1Cc2ccccc2CC1C(=O)Nc1nc2ccc(F)cc2s1` (stereo unspecified), the activation was -3.42%. The value for `O=C(Nc1ccccc1Cl)c1ccccc1S(=O)(=O)c1ccccc1[N+](=O)[O-]` was 2.48%; that for `CC(C)C(=O)Nc1cccc(C(=O)Nc2ccc3c(c2)OCO3)c1` was 56% (active).

As for `COc1ccccc1C(=O)NC(=S)Nc1ccccc1N1CCCCC1`, the activation was 76.4% (active). The value for `CC(C)CNS(=O)(=O)c1ccc(C(=O)Nc2ccc3c(c2)OCO3)cc1` was 9.22%; that for `C=CCN(CC=C)S(=O)(=O)c1ccc(C(=O)Nc2nc3c(s2)CCc2ccccc2-3)cc1` was 50.7% (active); that for `CCN(c1ccccc1)S(=O)(=O)c1ccc2[nH]c(=O)[nH]c2c1` was 7.41%. As to `N#CC1=C(N)Oc2c(sc3ccccc23)C1c1ccco1` (stereo unspecified), the activation is 74.7% (active). `Cc1cccc[n+]1CC(=O)c1ccccc1`: the activation was 1.77%.

In the case of `O=C(/C=C/Sc1ncn[nH]1)c1ccc(Cl)cc1`, the activation was 0.35%.

On to `CSc1ncnc2sc(C)c(C)c12`, for which the activation is 1.25%. Under `CCOC(=O)c1cccc(NC(=O)C2CCCN(S(=O)(=O)c3cnc[nH]3)C2)c1` (stereo unspecified) stands 0.81%; under `COc1cccc(C(O)Cc2nc3ccccc3n2C)c1OC` (stereo unspecified), 6.17%. Take `Cc1ccc(NC(=O)CSc2nn3c(=O)c(C)nnc3s2)cc1Cl`: the activation was 72.8% (active). The value for `COC(=O)Cn1nc(-c2ccccc2)c2cc(Cl)ccc21` was 1.76%. In the case of `Cc1ccc(Sc2cc(N3CCOCC3)nc(-c3ccccc3)n2)cc1`, the activation is 3.2%. Turning to `CCN(C(=O)Cc1nc(N)n[nH]1)C1(C(=O)Nc2ccccc2)CCCCC1`, the activation is 1.44%. For the compound `N#CC(=C1CCCC1)c1nc(-c2ccc(Cl)cc2)cs1`, the activation is 4.95%. Under `O=C(CC1Nc2ccccc2NC1=O)Nc1ccccc1` (stereo unspecified) stands 101% (active); under `O=C(C[C@@H]1C/C=C\CCC(=O)OC[C@@H]2CCCN2C1=O)NCCO`, 2.28%. The value for `COC(=O)c1ccccc1NC(=O)CSc1nnnn1C` was 3.56%; that for `CC1=CC=CC2=N/C(=N\S(=O)(=O)c3ccc(F)cc3F)c3ccccc3CN12` was 68.7% (active). Under `Cn1ncc2c(N3CCCCC3)nc(NCCCO)nc21` stands 5.05%; under `CCOC(=O)N1CCN(S(=O)(=O)N2CCCC(C(=O)NCCCN3CCC(C)CC3)C2)CC1` (stereo unspecified), 0.65%.

In the case of `CN(CCN1CCOCC1)Cc1nc(-c2ccc3c(c2)OCO3)no1`, the activation is 10.5%. `O=S(=O)(Nc1ccc(O)c2ccccc12)c1ccc(OC(F)(F)F)cc1`: the activation was 33.7%. As to `Cc1cccc(COc2ccccc2/C=N/Nc2ccc([N+](=O)[O-])cc2)c1`, the activation is 50.4% (active). The value for `CCCCC[C@@H]1C=C(C(=O)O)[C@H](c2ccc(C#N)cc2)N1S(=O)(=O)c1ccc(C)cc1` was -1.14%.

For the compound `CC(C)n1cnc2c(Nc3cccc(Cl)c3)nc(N(CCO)CCCO)nc21`, the activation was 95.2% (active). The value for `CCn1c2ccccc2c2cc(NC(=O)COC(=O)c3cc(S(=O)(=O)N4CCCCC4)ccc3Cl)ccc21` was 34.2%. For the compound `CCc1ccc(C(=O)OCC(=O)NCC(F)(F)F)cc1`, the activation is 1.13%. The value for `Cc1noc(C)c1NC(=O)Nc1ccc2c(c1)C(=O)N([C@H](C)CO)C[C@H](C)[C@@H](CN(C)S(=O)(=O)c1cn(C)cn1)O2` was 0.71%; that for `CCn1c2ccccc2c2cc(NC(=O)C/C(C)=N/NC(=O)c3ccccc3N)ccc21` was 95.2% (active). Under `CC1(C)CC(=O)C=C(c2ccc3ncccc3c2)C1` stands 8.47%.

Turning to `CCOC(=O)c1cc(S(=O)(=O)NCCc2ccc(OC)c(OC)c2)cn1C`, the activation was 1.77%.

For `O=C(NNc1cc(Cl)cc(Cl)c1)c1c(F)cccc1Cl`, the activation is 10.2%. Under `Cc1ccc(-c2nn(-c3ccccc3)cc2C(=O)NCCCN2CCCC2=O)cc1` stands 1.15%. Consider `Cc1cc(=O)oc2c3c(cc(OCC(=O)NCc4ccccn4)c12)OC(C)(C)CC3`, for which the activation is 4.58%.

`O=C(NN=Cc1ccc(N2CCOCC2)cc1)c1cc2ccccc2cc1O`: the activation was 11.3%. As for `CCCN(CCc1ccccc1)C1CCc2c(O)cccc2C1` (stereo unspecified), the activation is 3.78%. The value for `CC(=O)N[C@H]1[C@H]([C@H](O)[C@H](O)CO)OC(C(=O)O)=C[C@@H]1O` was 0.57%; that for `COc1ccc(CCNc2cc(C)nc3c(-c4ccc(Cl)cc4)c(C)nn23)cc1OC` was 31.2%.

Take `O=C(c1ccc(F)cc1)C1CCN(Cc2cn[nH]c2-c2ccccc2)CC1`: the activation is 3.88%.

For `CN1CCN(C(CNS(=O)(=O)c2cccs2)c2cccnc2)CC1` (stereo unspecified), the activation is 0.06%. Regarding `Oc1c(Cl)cc(Cl)c(Cl)c1Cc1c(O)c(Cl)cc(Cl)c1Cl`, the activation is 0.28%. The value for `O=C(Nn1c(-c2ccc(Cl)cc2)nc2ccccc2c1=O)c1cccnc1Cl` was 104% (active). Under `CCc1ccc2nc3sc(C(=O)Nc4nnc(CC)s4)c(N)c3cc2c1` stands 0.59%. The value for `C/C=C/C(=O)OCC(=O)Nc1ccc(F)cc1Cl` was 0.16%. `C/C(=N\Nc1nc2ccccc2[nH]1)c1cccs1`: the activation is 43.1%. As for `CSc1ncccc1C(=O)Nc1cccc(S(=O)(=O)N2CCOCC2)c1`, the activation was -0.18%. The value for `COc1cccc(-n2c(SCC(=O)NC3CCCCC3)nc3n[nH]c(C)c3c2=N)c1` was 104% (active); that for `COc1ccc2sc(-c3ccc(S(C)(=O)=O)cc3)c(-c3ccc(C(N)=O)cc3)c2c1` was 17.8%.

In the case of `O=C(CC1NCCc2ccccc21)Nc1cccc(Cl)c1` (stereo unspecified), the activation was 8.99%. Under `CCOC(=O)c1nc(-c2ccc3c(c2)OCO3)[nH]c1C` stands 102% (active); under `CC(C)(C)C(=O)OCc1nc(-c2ccc(O)c(O)c2)cs1`, 4.13%; under `O=C(c1ccc2c(c1)OCO2)N1CCOCC1`, 0.36%.
